Only a selection was taken, and hits are over-represented in it overall.
TcdB GH inh: inhibitors of Clostridioides difficile toxin B glycohydrolase | hit rate 0.24% among 350,000 | inhibition, % at 9.99 µM | P18177 | TcdB glycohydrolase enzymatic assay, plate reader; in the data active = inhibition above about 10%
BoNT F protease: blocks Botulinum neurotoxin F light chain protease; AID 588497; inhibition, % at 10 µM; hit rate 0.22% among 360,000; Multiplex microsphere protease cleavage assay, flow cytometry; in the data active = inhibition above about 35%, passing the limit was not always enough; inconclusive = no clear call, values can overlap the other calls
Bead autofluor: compound fluorescence in toxin protease inhibitor counterscreen | compound autofluorescence counterscreen, microsphere flow cytometry; active compounds read high | fluorescence intensity (test concentration not listed) | hit rate 3.1% among 360,000; in the data active = fluorescence intensity above about 16000; inconclusive = no clear call, values can overlap the other calls
BoNT A protease: BoNT A light chain protease inhibition. hit rate 0.17% among 360,000. multiplex microsphere protease substrate cleavage, flow cytometry. AID 588499. inhibition, % at 10 µM
Anthrax LF inh2: anthrax lethal factor protease inhibition; multiplex microsphere protease cleavage assay, LF; inhibition, % at 10 µM; hit rate 0.12% among 360,000; AID 588501
A number is an active result. Rule as the data show it, unless noted: active = inhibition above about 30%; inconclusive = no clear call, values can overlap the other calls; inactive = below that.

COc1ccc(-c2csc(N(CCCN(C)C)C(=O)c3cccs3)n2)cc1 was read as BoNT F protease inactive, Bead autofluor 21006, BoNT A protease inconclusive and Anthrax LF inh2 inactive.
For COC(=O)c1nc(NC(=O)c2ccc(Br)cc2)n[nH]1 the results were BoNT F protease inactive, Bead autofluor inactive, BoNT A protease inactive and Anthrax LF inh2 inactive.
For CC(=O)c1cc(NC(=O)c2cccc(C(F)(F)F)c2)c(=O)oc1/C=C/N(C)C the results were BoNT F protease inactive, Bead autofluor 23755, BoNT A protease inconclusive and Anthrax LF inh2 inactive.
`Cc1c(Cl)cccc1NC(=O)CN1CCN(CCO)CC1` gave BoNT F protease inactive, Bead autofluor 22331, BoNT A protease inactive and Anthrax LF inh2 inactive.
`O=c1[nH]c2ccc(S(=O)(=O)Nc3ccccc3O)cc2[nH]1` gave TcdB GH inh inactive, BoNT F protease inactive, Bead autofluor inactive, BoNT A protease inactive and Anthrax LF inh2 inactive.
`CC(C)C(=O)Nc1cccc(NC(=S)NC(=O)c2ccc([N+](=O)[O-])cc2)c1` gave BoNT F protease inactive, Bead autofluor 22965, BoNT A protease inconclusive and Anthrax LF inh2 inactive.
C[C@@H]1CN([C@H](C)CO)C(=O)Cc2cc(NC(=O)CCN3CCOCC3)ccc2O[C@@H]1CN(C)S(=O)(=O)c1ccc(F)cc1 was read as TcdB GH inh inactive.
For Cc1oc(-c2ccccc2F)nc1CN1CCC(C(=O)NC2CCCCCCC2)CC1 the results were BoNT F protease inactive, Bead autofluor 16243, BoNT A protease inactive and Anthrax LF inh2 inactive.
CCOC(=O)N1CCN(S(=O)(=O)c2ccc(C)cc2)C1c1ccc(OC)cc1 (stereo unspecified) was read as BoNT F protease inactive, Bead autofluor inactive, BoNT A protease inactive and Anthrax LF inh2 inactive.
For CCCCn1c(-c2ccccc2C)nc2cc3[nH]c(=O)c(C(C)C)nc3cc21 the results were TcdB GH inh 11.3, BoNT F protease inactive, Bead autofluor inactive, BoNT A protease inactive and Anthrax LF inh2 inactive.
`Cc1ccc(NC(=O)CSc2nnc(-c3ccncc3)n2N)cc1C` gave BoNT F protease inactive, Bead autofluor 24163, BoNT A protease inactive and Anthrax LF inh2 inactive.
Screening CCOC(=O)N(c1ccccc1)P1(=S)OCC(C)O1 (stereo unspecified) returned TcdB GH inh inactive, BoNT F protease inactive, Bead autofluor 20958, BoNT A protease inactive and Anthrax LF inh2 inactive.
`O=C(NCc1cccnc1)C(C(=O)c1ccc(F)cc1)n1ccccc1=O` (stereo unspecified) gave BoNT F protease inactive, Bead autofluor 22039, BoNT A protease inconclusive and Anthrax LF inh2 inactive.
COc1cc(/C=N/NC(=O)CCNC(=O)c2ccccc2Cl)ccc1O was read as TcdB GH inh inactive, BoNT F protease inactive, Bead autofluor inactive, BoNT A protease inactive and Anthrax LF inh2 inactive.
Screening O=C(NC(=S)Nc1ccc(N2CCCCC2)cc1)c1ccco1 returned TcdB GH inh inactive, BoNT F protease inactive, Bead autofluor 20910, BoNT A protease inactive and Anthrax LF inh2 inactive.
For O=C(Nc1ccc(S(=O)(=O)NCC2CCCO2)cc1)c1ccccc1 (stereo unspecified) the results were TcdB GH inh inactive, BoNT F protease inactive, Bead autofluor inactive, BoNT A protease inactive and Anthrax LF inh2 inactive.
For CC(C)N1C(=O)S/C(=C/c2ccc3c(c2)n(C)c(=O)n3C)C1=O the results were BoNT F protease inactive, Bead autofluor inactive, BoNT A protease inactive and Anthrax LF inh2 inactive.
For COc1ccc(C(C)=O)cc1CSc1nnc(-c2ccccc2O)n1-c1ccccc1 the results were TcdB GH inh inactive, BoNT F protease inactive, Bead autofluor 19750, BoNT A protease inactive and Anthrax LF inh2 inactive.
Screening CC(=O)Nc1ccc2c(c1)C(=O)N(C)[C@H]1CC[C@H](CC(=O)NCC3CC3)O[C@H]1CO2 returned TcdB GH inh inactive.
`Cc1occc1C(=O)NCCc1ccc(Cl)cc1` gave BoNT F protease inactive, Bead autofluor 20471, BoNT A protease inactive and Anthrax LF inh2 inactive.
`O=C(O)c1ccc2c(c1)NC(=O)C(N1CCCC1)S2` (stereo unspecified) gave BoNT F protease inactive, Bead autofluor inactive, BoNT A protease inactive and Anthrax LF inh2 inactive.
`C[C@H]1CCCCO[C@@H](CN(C)C(=O)c2ccccc2)[C@@H](C)CN([C@@H](C)CO)C(=O)c2cc(NC(=O)Cc3ccccc3)ccc2O1` gave TcdB GH inh inactive.
`CNC(=O)Nc1cccc(C(F)(F)F)c1` gave BoNT F protease inactive, Bead autofluor inconclusive, BoNT A protease inactive and Anthrax LF inh2 inactive.
Screening COc1cnc(-c2ccccn2)nc1Oc1ccccc1Cl returned BoNT F protease inactive, Bead autofluor inactive, BoNT A protease inactive and Anthrax LF inh2 inactive.
`CCOc1ccc(-n2c(SCC(=O)Nc3ccc4c(c3)OCO4)nc3ccccc3c2=O)cc1` gave BoNT F protease inactive, Bead autofluor inactive, BoNT A protease inactive and Anthrax LF inh2 inactive.
COc1cccc(C#Cc2cnc3c(c2)C(=O)N([C@@H](C)CO)C[C@@H](C)[C@@H](CN(C)C(=O)C2CCC2)O3)c1 was read as TcdB GH inh inactive.
Screening CCCCOC(=O)Nc1cccc(Cl)c1C returned TcdB GH inh inactive, BoNT F protease inactive, Bead autofluor 21233, BoNT A protease inactive and Anthrax LF inh2 inactive.
`Cc1cc(SCC(=O)N/N=C/c2ccco2)nc2ccccc12` gave TcdB GH inh 14, BoNT F protease inactive, Bead autofluor inactive, BoNT A protease inactive and Anthrax LF inh2 inactive.
Screening O=C(CSc1nc2ccccc2[nH]1)NC1CCCc2ccccc21 (stereo unspecified) returned TcdB GH inh 13, BoNT F protease inactive, Bead autofluor inactive, BoNT A protease inactive and Anthrax LF inh2 inactive.
O=C(Nc1ccsc1C(=O)NC1CCCCC1)c1ccccc1 was read as BoNT F protease inactive, Bead autofluor 20407, BoNT A protease inconclusive and Anthrax LF inh2 inactive.
For CCOC(=O)c1c(C)c(C(=O)NCc2ccc(OC)cc2)c(C)n1C the results were TcdB GH inh inactive, BoNT F protease inactive, Bead autofluor inactive, BoNT A protease inactive and Anthrax LF inh2 inactive.
For O=C(Nc1ccc(N2CCN(Cc3ccccc3)CC2)cc1)c1ncn[nH]1 the results were BoNT F protease inactive, Bead autofluor 23010, BoNT A protease inactive and Anthrax LF inh2 inactive.
`CCOC(=O)c1c(C)c(C(=O)NCc2ccccc2OC)c(C)n1C` gave TcdB GH inh inactive, BoNT F protease inactive, Bead autofluor 22066, BoNT A protease inactive and Anthrax LF inh2 inactive.
`COc1cc2c(cc1OC)CN(CC(=O)Nc1ccc3c(c1)OC(F)(F)O3)CC2` gave BoNT F protease inactive, Bead autofluor 24021, BoNT A protease inconclusive and Anthrax LF inh2 inactive.
CO[C@H]1CN(C)C(=O)c2cc(NC(C)=O)ccc2OC[C@@H](C)N(C(=O)C2CCCCC2)C[C@H]1C was read as TcdB GH inh inactive.
Screening CCCCN(CC)Cc1ccc(CNC(=O)Nc2ccc(Cl)cc2)o1 returned TcdB GH inh inactive, BoNT F protease inactive, Bead autofluor inactive, BoNT A protease inactive and Anthrax LF inh2 inactive.
`COc1cccc2cc(NC(=O)C3CCCCC3)c(=O)oc12` gave BoNT F protease inactive, Bead autofluor 21365, BoNT A protease inconclusive and Anthrax LF inh2 inactive.
Cc1ccc(C(CC(=O)N2CCNCC2)c2ccccc2)c(O)c1C (stereo unspecified) was read as TcdB GH inh inactive, BoNT F protease inactive, Bead autofluor inactive, BoNT A protease inactive and Anthrax LF inh2 inactive.
